# The sample as a whole holds a higher share of hits than the screen did.
# GALC G270D act = enhancers of human galactocerebrosidase G270D mutant activity in cells; AID 1159614; 145M-Twi-hGALC-G270D cells (Twitcher mouse brain line with human GALC G270D), HMU-beta-Gal fluorescence, 48 h; hit rate 0.1% among 45,000; P54803; Potency, µM (doses to about 57.5 µM), most hits filed as activators; further: potency means the concentration at half of the fitted maximal effect; 0% is about no effect; nearly all actives have a fitted effect of over 65% in size
#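 Brain-derived Twitcher mouse 145M-Twi cells stably expressing human GALC-G270D or wild-type GALC, treated live, then residual GALC activity read by fluorescence of HMU-b-Gal substrate (0.1 mM final) in citrate-phosphate buffer pH 5.2 with sodium taurocholate. Signal increase indicates enhancement.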
# NTMT1 inhibitor = inhibitors of human N-terminal methyltransferase NTMT1; Q9BV86; NTMT1 MTase-Glo SAH luminescence, purified enzyme; Potency, µM (doses to about 114 µM), for the others: at the top dose activity change, negative = inhibition, actives largely listed as inhibitors; hit rate 2.5% among 59,000; AID 1645870;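 further: potency means the concentration at half of the fitted maximal effect; plate controls were DMSO vehicle for no effect and no enzyme for full effect; nearly all actives have a fitted effect of over 65% in size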
# p53null 32C tox = kills p53 null cells at the permissive temperature; Potency, µM (highest dose often 46.1 µM), without a hit: at the highest dose activity change, negative = cytotoxicity, most hits filed as cytotoxic; H1299-neo p53 null cells, ATP luminescence, 24 h, 32C; hit rate 0.62% among 55,000;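 further: potency means the concentration at half of the fitted maximal effect; 0% = DMSO only and -100% = full killing by 100 µM tamoxifen; nearly all actives have a fitted effect of over 55% in size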
#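 Cells lacking p53 (H1299-neo) are plated at 600 per well and allowed to settle overnight at 37C. Test compounds (up to 46 uM) are added and held 24 hours at 32C, then ATP is quantified by luminescence.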
# p53null 39C tox = kills p53 null cells at the nonpermissive temperature. H1299 p53-null (neo) cells, 39C, ATPlite viability, 24 h. Potency, µM (highest dose often 46.1 µM), for inactives: at the highest dose activity, negative = cell killing, hits mostly cytotoxic. hit rate 0.97% among 55,000. AID 904;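 further: potency means the concentration at half of the fitted maximal effect; 0% = DMSO only and -100% = full killing by 100 µM tamoxifen; nearly all actives have a fitted effect of over 50% in size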
#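 ATP-luminescence viability readout (ATPlite, 20 min RT) after 24 hr compound treatment at 39C of H1299-neo or H1299-p53A138V cells; titration up to 46 uM; normalized to DMSO and 100 uM tamoxifen; Hill-fit AC50.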
# FH mod = Identification of activators of human fumarate hydratase by quantitative high-throughput screening. Fumarate hydratase, mitochondrial (Homo sapiens), P07954. FH coupled MDH/diaphorase resazurin fluorescence, 15 min. Potency, µM (top dose mostly 79.9 µM), without a hit: at the highest dose activity change, negative = inhibition, hits mostly inhibitors. hit rate 0.22% among 54,000. AID 1347055, 2019; further: potency means the concentration at half of the fitted maximal effect; on the % scale 0 is the no-effect control and ±100 the full control effect; the screen sought activators but most active calls are inhibition curves; nearly all actives have a fitted effect of over 45% in size
# Target sequence (P07954 whole entry, looked up): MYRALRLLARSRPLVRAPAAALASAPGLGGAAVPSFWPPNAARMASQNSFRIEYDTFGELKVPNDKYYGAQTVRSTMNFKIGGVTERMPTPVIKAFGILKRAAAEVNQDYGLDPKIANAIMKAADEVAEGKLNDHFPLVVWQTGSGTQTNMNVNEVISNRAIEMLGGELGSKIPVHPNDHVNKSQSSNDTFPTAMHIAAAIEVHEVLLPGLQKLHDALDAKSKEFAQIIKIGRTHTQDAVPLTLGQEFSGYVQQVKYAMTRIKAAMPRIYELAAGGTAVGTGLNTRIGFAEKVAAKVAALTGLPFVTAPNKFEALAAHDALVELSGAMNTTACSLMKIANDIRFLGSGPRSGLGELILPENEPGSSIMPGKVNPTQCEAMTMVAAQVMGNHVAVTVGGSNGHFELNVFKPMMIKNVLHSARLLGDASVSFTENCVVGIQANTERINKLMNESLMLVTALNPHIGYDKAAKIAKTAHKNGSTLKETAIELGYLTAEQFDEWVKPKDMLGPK
# DYRK1A inh-1 = blocks recombinant human DYRK1A kinase activity | shares compounds with NTMT1 inhibitor | recombinant DYRK1A, Kinase-Glo ATP depletion luminescence | Potency, µM (highest dose often 76.9 µM), for inactives: at the highest dose activity change, negative = inhibition, actives largely listed as inhibitors | hit rate 80% among 100 | AID 2705
# CLK4 inh-1 = confirmation of human CLK4 kinase inhibitors, SAR round 2; Potency, µM (titrated, usually from 76.9 µM), for the others: top-dose activity, negative = inhibition, usual class: inhibitors; AID 493204; recombinant Clk4, Kinase-Glo ATP luminescence, 4.5 h; shares compounds with NTMT1 inhibitor; hit rate 90% among 90
# CLK4 inh-2 = inhibitors of human CLK4 kinase, SAR round 2; shares compounds with NTMT1 inhibitor; hit rate 100% among 65; Reaction Biology kinase assay, 10 uM ATP; Potency, µM, actives largely listed as inhibitors; calls by dose curve
# DYRK1A inh-2 = inhibitors of human DYRK1A kinase; AID 504424; Reaction Biology kinase assay, 10 uM ATP; Potency, µM, usual class: inhibitors; shares compounds with NTMT1 inhibitor; hit rate 90% among 65;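 active means compounds that showed inhibition of Dyrk1a and received a fitted potency; inactive means compounds that showed no inhibition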
# CLK2 inh = blocks human CLK2 kinase in radiometric assay; Potency, µM, hits mostly inhibitors; shares compounds with NTMT1 inhibitor; hit rate 90% among 65; Reaction Biology kinase assay, 10 uM ATP;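 active means compound that inhibits Clk2 kinase in the dose series, with an IC50 potency reported; inactive means no inhibition seen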
# CLK3 inh = inhibitors of human CLK3 kinase | shares compounds with NTMT1 inhibitor | recombinant CLK3 kinase assay, 10 uM ATP | Potency, µM, actives largely listed as inhibitors | hit rate 40% among 65 | AID 504428;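 active means compounds that inhibited Clk3 enough in the ten-dose series to give a half-maximal potency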
# DYRK1B inh = inhibitors of human Dyrk1b kinase. shares compounds with NTMT1 inhibitor. Recombinant Dyrk1b kinase assay, 10 uM ATP. Potency, µM, hits mostly inhibitors. hit rate 80% among 65. AID 504429;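 active means compounds whose dose response shows an inhibitor phenotype against the kinase Dyrk1b; inactive means compounds showing no inhibitor phenotype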
# CLK1 RBC = inhibitors of human CLK1 kinase. hit rate 90% among 65. Potency, µM, actives largely listed as inhibitors. recombinant Clk1 kinase assay, 10 uM ATP. AID 504430. shares compounds with NTMT1 inhibitor;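 active means compounds that block the splicing kinase Clk1 enough to give a fitted half-inhibition concentration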
# NNMT inh = counter-screen for NTMT1 inhibitors: human NNMT inhibition | hit rate 10% among 120 | shares compounds with NTMT1 inhibitor | Potency, µM (doses to about 57.1 µM), inactives show top-dose activity, negative = inhibition, actives largely listed as inhibitors | NNMT MTase-Glo luminescence, SAH detection
# The depositor's hits bear a star; i = inactive; ? = inconclusive; . = no result shown; [ ] = another dose, or the depositor's remark. Unless noted, the call rests on the fitted dose curve; in most records, active means well fitted curve in the direction sought with a large enough effect; inconclusive means small, poorly fitted or top-dose-only effect, or another doubt; inactive means no such curve, though single readings can be large; an effect the other way counts as inactive or inconclusive.
SMILES,GALC G270D act,NTMT1 inhibitor,p53null 32C tox,p53null 39C tox,FH mod,NNMT inh,others
CC(C)C[C@H](CC(=O)NO)C(=O)N[C@@H](Cc1ccc2ccccc2c1)C(=O)N[C@@H](C)C(=O)NCCN,.,7%[57.5 µM],.,.,10%,.,
c1csc(CNc2ncnc3ccc(-c4ccc5c(c4)OCO5)cc23)n1,.,12%,.,.,.,.,CLK4 inh-1=0.046µM*;CLK4 inh-2=0.05*;DYRK1A inh-2=0.07µM*;CLK2 inh=0.41µM*;CLK3 inh=3.5µM*;DYRK1B inh=0.45µM*;CLK1 RBC=0.18µM*
Clc1cccc(-n2ncc3c(NC4CCCCCC4)ncnc32)c1,i,?,-8%,?,-28%,.,
CN(C)c1ccc(Nc2nc(N)n(C(=O)c3c(F)cccc3F)n2)cc1,.,?,.,.,-25%[53.3 µM],-13%,
CC(=O)Nc1cccc([S+](=O)([O-])N2CCCN([S+](=O)([O-])c3cccc(NC(C)=O)c3)CC2)c1,.,0%,.,.,.,.,
CCOc1ccccc1N1CC(c2nc3ccccc3n2CCCOc2ccccc2OC)CC1=O (configuration not stated),i,3%,-2%,-11%,?,.,
O=C(O)c1ccc(-c2ccc3ncnc(NCC4CCCO4)c3c2)o1 (configuration not stated),.,-4%,.,.,.,.,CLK4 inh-1=0.82µM*;CLK4 inh-2=3.4*;DYRK1A inh-2=30µM*;CLK2 inh=20µM*;CLK3 inh=i;DYRK1B inh=12µM*;CLK1 RBC=44µM*
CCOc1cc2ncc(C#N)c(Nc3ccc(F)c(Cl)c3)c2cc1NC(=O)/C=C/CN(C)C,.,1.1µM*,.,.,-29%,16µM*,
CN1CCN(C2=Nc3ccccc3Oc3ccc(Cl)cc32)CC1,i,-3%[57.5 µM],.,.,-5%[53.3 µM],.,
OCc1ccc(-c2ccc3ncnc(NCC4CCCO4)c3c2)o1 (configuration not stated),.,.,.,.,.,.,CLK4 inh-2=13*;DYRK1A inh-2=i;CLK2 inh=i;CLK3 inh=i;DYRK1B inh=45µM*;CLK1 RBC=50µM*
Cc1cc2c(c(=O)[nH]1)OC(C(O)CC(C)C)O2 (configuration not stated),.,-16%,.,.,-1%,2%,
c1csc(CCNc2ncnc3ccc(-c4ccc5c(c4)OCO5)cc23)c1,.,?,.,.,.,.,DYRK1A inh-1=0.065µM*
O=C(O)c1ccc(-c2ccc3ncnc(NCc4nccs4)c3c2)o1,.,0%[57.5 µM],.,.,.,.,CLK4 inh-1=0.92µM*;CLK4 inh-2=1.9*;DYRK1A inh-2=41µM*;CLK2 inh=27µM*;CLK3 inh=i;DYRK1B inh=18µM*;CLK1 RBC=39µM*
COc1ccc(CCc2nc3cc(-c4c(C)noc4C)ccc3n2C[C@H](C)N2CCOCC2)cc1Cl,.,0%[57.5 µM],.,.,-2%,.,
CC/C(=C(\c1ccc(O)cc1)c1ccc(OCCNC)cc1)c1ccccc1,.,22µM*,.,.,-11%,?,
